Source: article PMC5700166

Target: T1, GST-Nv-NF-kB (Ser allele) (Nematostella vectensis, UniProt A7UNT2 2-411)
T1 sequence: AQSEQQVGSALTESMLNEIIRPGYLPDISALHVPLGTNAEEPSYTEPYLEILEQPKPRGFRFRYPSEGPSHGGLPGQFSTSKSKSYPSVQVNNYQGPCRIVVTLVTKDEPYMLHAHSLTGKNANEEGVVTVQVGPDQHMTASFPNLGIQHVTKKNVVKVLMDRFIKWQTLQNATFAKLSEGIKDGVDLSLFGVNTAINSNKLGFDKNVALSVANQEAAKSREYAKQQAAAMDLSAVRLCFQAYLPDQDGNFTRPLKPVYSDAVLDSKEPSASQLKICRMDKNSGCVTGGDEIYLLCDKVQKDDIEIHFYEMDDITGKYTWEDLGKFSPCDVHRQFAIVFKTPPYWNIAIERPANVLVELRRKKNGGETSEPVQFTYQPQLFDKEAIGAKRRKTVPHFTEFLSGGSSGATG
Assay: protein-binding microarray (PBM); PBM: ~300 nM protein, 6 mM HEPES pH 7.8, 80 mM KCl, 0.5 mM EDTA, 0.5 mM EGTA, 6% glycerol, 35 ng/ul poly-dIdC, 1% milk, 1 h, room temperature; Ap Aiptasia and Nv Nematostella (sea anemones) / Co Capsaspora / Aq Amphimedon (sponge) / Dm Drosophila / Hu human; RHD is the Rel homology domain; high values mean tight binding
Conditions: dsDNA, one strand shown

| Sequence | binding signal |
| --- | --- |
| CCGATTAACATCAAGGGGTCCCCTGATGTTAATCGGGTCTTGATTCGCTTGACGCTGCTG | 2.59 z-score |
| CCGATTAACATCAGGGAAAGAACTGATGTTAATCGGGTCTTGATTCGCTTGACGCTGCTG | 3.33 z-score |
| CCGATTAACATCAAAGAAGCCCCTGATGTTAATCGGGTCTTGATTCGCTTGACGCTGCTG | 4.95 z-score |
| CCGATTAACATCATTGTCCCTTCTGATGTTAATCGGGTCTTGATTCGCTTGACGCTGCTG | 3.35 z-score |
| CCGATTAACATCACCGAATTTGGTGATGTTAATCGGGTCTTGATTCGCTTGACGCTGCTG | 1.14 z-score |
| CCGATTAACATCAGGGACTCACCTGATGTTAATCGGGTCTTGATTCGCTTGACGCTGCTG | 2.72 z-score |
| CCGATTAACATCAGGGGAATGACTGATGTTAATCGGGTCTTGATTCGCTTGACGCTGCTG | 6.22 z-score |
| CCGATTAACATCAGGGGGGGCACTGATGTTAATCGGGTCTTGATTCGCTTGACGCTGCTG | 3.3 z-score |
| CCGATTAACATCAGTCCCTAAGCTGATGTTAATCGGGTCTTGATTCGCTTGACGCTGCTG | 1.05 z-score |
| CCGATTAACATCAGGATTGCCCCTGATGTTAATCGGGTCTTGATTCGCTTGACGCTGCTG | 2.73 z-score |
| CCGATTAACATCAGGGAAAAAACTGATGTTAATCGGGTCTTGATTCGCTTGACGCTGCTG | 6.38 z-score |
| CCGATTAACATCACGGGTTTCCCTGATGTTAATCGGGTCTTGATTCGCTTGACGCTGCTG | 4.88 z-score |
| CCGATTAACATCAATTCCCAAGGTGATGTTAATCGGGTCTTGATTCGCTTGACGCTGCTG | 2.02 z-score |
| CCGATTAACATCACAAAACTCCCTGATGTTAATCGGGTCTTGATTCGCTTGACGCTGCTG | 6.52 z-score |
| CCGATTAACATCAAAAACACCCCTGATGTTAATCGGGTCTTGATTCGCTTGACGCTGCTG | 3.89 z-score |
| CCGATTAACATCAGGGCTTTACCTGATGTTAATCGGGTCTTGATTCGCTTGACGCTGCTG | 1.71 z-score |
| CCGATTAACATCAGGAGTACCCCTGATGTTAATCGGGTCTTGATTCGCTTGACGCTGCTG | 2.31 z-score |
| CCGATTAACATCAAAGTACCCCCTGATGTTAATCGGGTCTTGATTCGCTTGACGCTGCTG | 5.79 z-score |
| CCGATTAACATCAAAAATTCCGGTGATGTTAATCGGGTCTTGATTCGCTTGACGCTGCTG | 1.4 z-score |

| Sequence | binding signal |
| --- | --- |
| CCGATTAACATCACTAAAATCCCTGATGTTAATCGGGTCTTGATTCGCTTGACGCTGCTG | 3.42 z-score |
| CCGATTAACATCAGGGAACTACCTGATGTTAATCGGGTCTTGATTCGCTTGACGCTGCTG | 4.46 z-score |
| CCGATTAACATCAAAAAGTTCCCTGATGTTAATCGGGTCTTGATTCGCTTGACGCTGCTG | 5.17 z-score |
| CCGATTAACATCAGGAATCTACCTGATGTTAATCGGGTCTTGATTCGCTTGACGCTGCTG | 1.79 z-score |
| CCGATTAACATCACGGAAACCCCTGATGTTAATCGGGTCTTGATTCGCTTGACGCTGCTG | 3.87 z-score |
| CCGATTAACATCAGGGGTCCCCATGATGTTAATCGGGTCTTGATTCGCTTGACGCTGCTG | 1.95 z-score |
| CCGATTAACATCACCCGCTTTATTGATGTTAATCGGGTCTTGATTCGCTTGACGCTGCTG | 1.21 z-score |
| CCGATTAACATCAAGGAATTTCCTGATGTTAATCGGGTCTTGATTCGCTTGACGCTGCTG | 1.22 z-score |
| CCGATTAACATCACAAACTTCCCTGATGTTAATCGGGTCTTGATTCGCTTGACGCTGCTG | 4.44 z-score |
| CCGATTAACATCAAAAATTGCCCTGATGTTAATCGGGTCTTGATTCGCTTGACGCTGCTG | 2.01 z-score |
| CCGATTAACATCACAACACCCCCTGATGTTAATCGGGTCTTGATTCGCTTGACGCTGCTG | 5.01 z-score |
| CCGATTAACATCAAATTCCCAGATGATGTTAATCGGGTCTTGATTCGCTTGACGCTGCTG | 3.83 z-score |
| CCGATTAACATCAATTCCCGTACTGATGTTAATCGGGTCTTGATTCGCTTGACGCTGCTG | 1.96 z-score |
| CCGATTAACATCACGGAATACCCTGATGTTAATCGGGTCTTGATTCGCTTGACGCTGCTG | 3.97 z-score |
| CCGATTAACATCAACGCCCCCCCTGATGTTAATCGGGTCTTGATTCGCTTGACGCTGCTG | 4.55 z-score |
| CCGATTAACATCAGGGGAGTTAATGATGTTAATCGGGTCTTGATTCGCTTGACGCTGCTG | 4.74 z-score |
| CCGATTAACATCAAGGGATCCCCTGATGTTAATCGGGTCTTGATTCGCTTGACGCTGCTG | 6.37 z-score |
| CCGATTAACATCAGGGGGTGTTATGATGTTAATCGGGTCTTGATTCGCTTGACGCTGCTG | 4.85 z-score |
